sPLA2-III inh = Blocks human group III sPLA2 activity. inhibition, % at 12.2 µM. actives 0.56% (n = 370,000). Q9NZ20. AID 743126. QFRET BODIPY PC-A2 liposome hydrolysis, fluorescence;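 active = inhibition above mean plus 3 SD of compounds lying within the high and low control bounds, cut at about 19% in these data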;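 also: 0% = median of test compound wells and 100% = no enzyme DMSO wells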
Target sequence (Q9NZ20 whole entry, looked up): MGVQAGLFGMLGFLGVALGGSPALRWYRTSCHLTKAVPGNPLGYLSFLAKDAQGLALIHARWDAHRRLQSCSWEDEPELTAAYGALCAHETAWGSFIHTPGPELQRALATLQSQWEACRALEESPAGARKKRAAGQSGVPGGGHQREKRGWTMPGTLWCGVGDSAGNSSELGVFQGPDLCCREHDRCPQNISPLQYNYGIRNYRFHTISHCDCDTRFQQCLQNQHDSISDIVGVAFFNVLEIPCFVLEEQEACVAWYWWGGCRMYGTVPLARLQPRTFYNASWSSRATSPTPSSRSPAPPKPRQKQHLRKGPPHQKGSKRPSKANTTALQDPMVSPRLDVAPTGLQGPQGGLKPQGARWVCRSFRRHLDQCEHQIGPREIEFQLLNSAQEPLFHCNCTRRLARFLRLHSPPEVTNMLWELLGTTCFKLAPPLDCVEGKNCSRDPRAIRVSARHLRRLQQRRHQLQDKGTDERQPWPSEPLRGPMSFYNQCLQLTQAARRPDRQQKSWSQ
PLC-gamma1 inh = blocks human PLC-gamma1 enzyme activity. P19174. purified PLC-gamma1, fluorogenic substrate, fluorescence. inhibition, % at 12.2 µM. actives 0.84% (n = 370,000); in the data active = inhibition above about 9.5%
HIF activator = HIF pathway transcriptional activation; activation, % at 7.5 µM (by protocol); U2OS HRE-luciferase reporter, luminescence; normalized: DMSO 0%, desferrioxamine 100%; actives 0.32% (n = 300,000); AID 1910;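 active = mean activation of at least 10% of the iron chelator positive control signal, with at least half of replicates also reaching 10%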
PLCb3 inh = PLC-beta3 (human) inhibition, primary screen. Q01970. Purified PLC-beta3, fluorogenic substrate, fluorescence. inhibition, % at 12.2 µM. actives 0.18% (n = 370,000); in the data active = inhibition above about 11%;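 also: 0% = median of compound wells on plate and 100% = full blocker control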
AHR activator = activates the human aryl hydrocarbon receptor; P35869; AHR-responsive luciferase reporter cells, luminescence; activation, % at 5 µM; actives 2.5% (n = 320,000); AID 2796; in the data active = activation above about 47%;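 also: 0% = vehicle wells and 100% = reference agonist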
CR mimetic SO = lowers age-related superoxide in aged yeast cells. S. cerevisiae aged cells, superoxide DHE fluorescence; stronger effect = lower value. actives 0.18% (n = 330,000). AID 2690. superoxide response (% of plate mean), % at 10 µM;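 active = superoxide response under a set limit, about three screen SD below normal, cut at about 65% in these data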;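 also: yeast aged for seven days with compound at 30 °C before DHE staining; 100% = average MFI of all compound-treated wells on the plate with controls excluded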
AHR act confirm = human AHR activation, confirmation | shares compounds with AHR activator | human cells, AHR-responsive luciferase reporter, luminescence | activation, % at 9 µM | actives 87% (n = 2,300); in the data active = activation above about 49%;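 also: HepG2 hepatoma cells carrying a DRE-driven firefly luciferase reporter; 0% = vehicle wells and 100% = reference agonist wells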
PXR act counter = activates human PXR in AHR activator counter-screen; actives 88% (n = 2,300); cell-based PXR reporter, luciferase luminescence; activation, % at 11.6 µM; shares compounds with AHR activator; in the data active = activation above about 11%;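 also: human hepatoma DPX-2 cells expressing full-length human PXR; 0% = DMSO and 100% = reference agonist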
Starred values were filed as active, the others as inactive. The list is not random: actives were taken first. Their share in the collection is about 3.9%.

Results for Cc1ccc(NC(=O)Cn2nnc(C(=O)NCc3ccc(Cl)cc3)c2N)cc1F ?
sPLA2-III inh: -10; PLC-gamma1 inh: 7; HIF activator: 0; PLCb3 inh: -3; AHR activator: 0; CR mimetic SO: 93

Results for Cc1ccccc1-c1nc(-c2cccnc2)no1 ?
sPLA2-III inh: 3; PLC-gamma1 inh: 0; HIF activator: 2; PLCb3 inh: -4; AHR activator: 107*; CR mimetic SO: 84; AHR act confirm: 105*

Results for Cc1cc(C(F)(F)F)n2ncc(-c3ccc(F)cc3)c2n1 ?
sPLA2-III inh: -1; PLC-gamma1 inh: -2; HIF activator: -5; PLCb3 inh: 2; AHR activator: 88*; CR mimetic SO: 87; AHR act confirm: 120*; PXR act counter: 23*

Results for OC[C@@H]1CN(Cc2cccc(C(F)(F)F)c2)C[C@H](n2cnc3c(NCc4ccco4)ncnc32)O1 ?
sPLA2-III inh: -22; PLC-gamma1 inh: 1; PLCb3 inh: 2

How did Cc1cccc2cc(C#N)c(NCCCn3ccnc3)nc12 do in these assays?
sPLA2-III inh: -20; PLC-gamma1 inh: -97; HIF activator: 0; PLCb3 inh: -150; AHR activator: 92*; CR mimetic SO: 94; AHR act confirm: 67*; PXR act counter: 33*

Results for CSc1cccc(CNC(=O)C2CCC(=O)N(CCc3ccccc3)C2)c1 (stereo not given) ?
sPLA2-III inh: 9; PLC-gamma1 inh: -3; PLCb3 inh: -2

How did COC(=O)[C@]12C[C@H](CC(=O)NCc3cccc(C(F)(F)F)c3)C(=O)N(CCc3ccc(OC)c(OC)c3)C1=C[C@H](COCc1ccccc1)O[C@@H]2C do in these assays?
sPLA2-III inh: -21; PLC-gamma1 inh: -1; PLCb3 inh: 3

What do the screens show for `Cc1ccc(CNC(=O)c2ccc3c(=O)c(O)c(-c4ccc(C)cc4)[nH]c3c2)cc1`?
sPLA2-III inh: 10; PLC-gamma1 inh: -78; HIF activator: 2; PLCb3 inh: -122; AHR activator: 8; CR mimetic SO: 114

Results for CCCCn1nnnc1C1(C)CCC(=O)N1Cc1ccc(OC)cc1 (stereo not given) ?
sPLA2-III inh: -1; PLC-gamma1 inh: 3; PLCb3 inh: 1

How did O=C(Nc1cc(Cl)ccc1Cl)c1ccc(-c2ccccc2)cc1 do in these assays?
sPLA2-III inh: 3; PLC-gamma1 inh: 1; HIF activator: 1; PLCb3 inh: 1; AHR activator: 87*; CR mimetic SO: 93; AHR act confirm: 90*; PXR act counter: 29*

How did CCN(CC)CCCNC(=O)CSc1nnc(-c2ccncc2)n1-c1ccc(OC)cc1 do in these assays?
sPLA2-III inh: 16; PLC-gamma1 inh: 4; PLCb3 inh: -1

How did COc1cc2ccccc2cc1C(=O)NC(=S)Nc1cccc(C(=O)O)c1 do in these assays?
sPLA2-III inh: -4; PLC-gamma1 inh: -12; HIF activator: 3; PLCb3 inh: -16; AHR activator: -1; CR mimetic SO: 108

Results for Cc1ccc(S(=O)(=O)N2CC3(COC(C)(C)OC3)C[C@H]2CON2C(C)(C)CCCC2(C)C)cc1 ?
sPLA2-III inh: -2; PLC-gamma1 inh: -2; PLCb3 inh: 2

How did Cc1nn(Cc2ccc(F)cc2)c2sc(C(=O)Nc3nccs3)cc12 do in these assays?
sPLA2-III inh: -6; PLC-gamma1 inh: -11; HIF activator: 0; PLCb3 inh: -16; AHR activator: 96*; CR mimetic SO: 103; AHR act confirm: 109*; PXR act counter: 38*

How did COc1ccc(NC(=O)c2ccc3nc[nH]c3c2)c(OC)c1 do in these assays?
sPLA2-III inh: 2; PLC-gamma1 inh: 1; HIF activator: -1; PLCb3 inh: -8; AHR activator: 14; CR mimetic SO: 104

Compound activity (PubChem)
